Source: PubChem BioAssay
Hits are enriched below; roughly 2.4% of the tested compounds scored in any of these assays.
POLH inh: DNA polymerase eta (human) inhibition; Q9Y253; recombinant Pol eta, fluorescent DNA replication assay; Potency, µM (top dose mostly 114 µM), inactives show at the top dose activity change, negative = inhibition, most hits filed as inhibitors; actives 1.2% (n = 390,000); AID 588591; further: on the % scale 0 is the no-effect control and ±100 the full control effect
Target sequence (Q9Y253 whole entry, looked up): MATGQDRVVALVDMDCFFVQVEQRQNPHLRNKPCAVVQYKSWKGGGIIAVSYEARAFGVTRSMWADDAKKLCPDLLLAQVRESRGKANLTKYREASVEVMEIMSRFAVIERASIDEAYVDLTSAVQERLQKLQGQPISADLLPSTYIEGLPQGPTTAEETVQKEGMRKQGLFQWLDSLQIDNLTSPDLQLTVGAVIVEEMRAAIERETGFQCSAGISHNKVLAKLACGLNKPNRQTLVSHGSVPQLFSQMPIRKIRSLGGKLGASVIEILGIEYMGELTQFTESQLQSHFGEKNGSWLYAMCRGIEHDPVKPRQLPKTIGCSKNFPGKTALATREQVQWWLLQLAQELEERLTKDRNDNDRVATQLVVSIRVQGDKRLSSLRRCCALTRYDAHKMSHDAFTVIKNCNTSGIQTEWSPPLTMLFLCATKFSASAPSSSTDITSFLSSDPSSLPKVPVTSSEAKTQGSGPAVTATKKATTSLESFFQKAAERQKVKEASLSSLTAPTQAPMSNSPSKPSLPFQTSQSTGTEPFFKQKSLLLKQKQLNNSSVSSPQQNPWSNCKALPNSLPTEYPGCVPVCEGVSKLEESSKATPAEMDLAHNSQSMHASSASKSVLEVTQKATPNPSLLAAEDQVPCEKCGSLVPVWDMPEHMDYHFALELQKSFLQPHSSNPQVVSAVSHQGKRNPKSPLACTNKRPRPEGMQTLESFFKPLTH
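Pol eta at 10 nM preincubated with compounds 15 min at room temperature; reaction started with fluorescent substrate (50 nM final) and read kinetically at 0 and 10 min.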
FEN1 inhibitor: inhibitors of human flap endonuclease 1. Recombinant FEN1 flap cleavage, fluorescence, 15 min. Potency, µM (doses to about 114 µM), without a hit: at the highest dose activity change, negative = inhibition, hits mostly inhibitors. actives 0.35% (n = 390,000); further: on the % scale 0 is the no-effect control and ±100 the full control effect; nearly all actives have a fitted effect of over 65% in size
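With each library titrated from low to high concentration, compounds met 10 nM FEN1 for 15 min at room temperature before 50 nM substrate was added; readings at 0 and 15 min fed four-parameter Hill curve fits.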
WRN inhibitor: WRN helicase (human) inhibition | actives 0.46% (n = 360,000) | Potency, µM (top dose mostly 114 µM), inactives show at the top dose activity change, negative = inhibition, actives largely listed as inhibitors | WRN helicase unwinding, fluorescent forked duplex, kinetic | AID 651768 | Q14191; further: on the % scale 0 is the no-effect control and ±100 the full control effect; nearly all actives have a fitted effect of over 55% in size
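Enzyme (20 nM final) and test compound sit together 15 min at room temperature before substrate addition. Substrate is a single-forked duplex oligonucleotide (100 nM) labelled with fluorophore and quencher, with 2 mM ATP; helicase unwinding raises red fluorescence, read kinetically.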
POLB inh: inhibitors of human DNA polymerase beta; P06746; Pol beta primer extension/strand displacement, fluorescence kinetic; Potency, µM (top dose mostly 114 µM), for inactives: at the top dose activity change, negative = inhibition, hits mostly inhibitors; actives 1.3% (n = 340,000); AID 485314; further: on the % scale 0 is the no-effect control and ±100 the full control effect
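10 nM enzyme + cpd, 15 min RT; start with substrate 50 nM final; read 0 min and after 10 min RT. Corrected, normalized data; 4-parameter Hill curve fit.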
Pol iota inh: blocks human DNA polymerase iota activity; Q9UNA4; Pol iota fluorescent replication assay, 10 min; Potency, µM (series often up to 115 µM), inactives show at the top dose activity, negative = inhibition, hits mostly inhibitors; actives 1% (n = 390,000); AID 588590
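Pol iota at 10 nM preincubated 15 min with compounds at room temperature; reaction started with fluorescent substrate, 50 nM final. Fluorescence read kinetically at 0 and 10 min; buffer-only wells as negative control.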
POLK inh: blocks human DNA polymerase kappa activity; actives 0.53% (n = 400,000); Q9UBT6; Potency, µM (top dose mostly 107 µM), for the others: at the highest dose activity, negative = inhibition, most hits filed as inhibitors; purified Pol kappa, fluorescent DNA synthesis assay, 10 min; AID 588579; further: on the % scale 0 is the no-effect control and ±100 the full control effect
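10 nM Pol kappa was preincubated with compounds for 15 min at room temperature. Reaction started with 50 nM (final) substrate. Fluorescence read kinetically at 0 and 10 min.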
The depositor's hits bear a star; [ ] = dose if it differs, or a comment. The call rests on the fitted dose curve; in most records, active means well fitted curve in the direction sought with a large enough effect; inconclusive means small, poorly fitted or top-dose-only effect, or another doubt; inactive means no such curve, though single readings can be large; an effect the other way counts as inactive or inconclusive. Potency means the concentration at half of the fitted maximal effect.

Screening O=[N+]([O-])c1cc(/C=N\Nc2nccs2)ccc1O returned POLB inh 3.98µM*.
CCc1ccc(NC(=O)N(Cc2ccc(C)cc2)Cc2cccn2-c2nnc(N3CCCC3=O)s2)cc1 was read as POLH inh -1.2%, FEN1 inhibitor -21.3%, POLB inh -24.4%, Pol iota inh 2.0% and POLK inh -2.7%.
Screening CCOc1cc(CNc2cccc3ccccc23)cc(Br)c1OCC(=O)NC(C)(C)C returned POLH inh -18.0%, FEN1 inhibitor -0.6%, WRN inhibitor -8.5%, POLB inh 79.4µM*, Pol iota inh 45.6% and POLK inh -7.7%.
For COCCCN1C(=O)C2C(C(=O)Nc3cc(C)cc(C)c3)C3C=CC2(O3)C1C(=O)NC1CCCCC1 (configuration not stated) the results were POLH inh 22.4µM*, FEN1 inhibitor -5.0%, WRN inhibitor inconclusive, POLB inh 18.4%, Pol iota inh 12.6µM* and POLK inh -40.5%.
Screening O=c1c(O)c(-c2ccc(O)c(O)c2)oc2c(OC[C@@H]3O[C@@H](O)[C@@H](O)[C@H](O)[C@H]3O)c(O)cc(O)c12 returned POLK inh 0.316µM*.
`CC(C)(C)c1cc(-c2csc(Nc3ccccc3)[n+]2Cc2ccc(C(=O)O)cc2)cc(C(C)(C)C)c1O` gave POLH inh 31.6µM*, FEN1 inhibitor inconclusive, WRN inhibitor inconclusive, POLB inh -17.6%, Pol iota inh inconclusive and POLK inh 0.2%.
C#CCOCCOCCOCCNc1nc(N2CCN(C(=O)CCCCCCCCCCNC(=O)[C@H](CCCCN)n3cc(C[C@@H](C)CC)nn3)CC2)nc(N2CCN(C(=O)CCCCCCCCCCNC(=O)[C@H](CCCN=C(N)N)n3cc(C[C@@H](C)CC)nn3)CC2)n1 was read as POLH inh 28.2µM*, FEN1 inhibitor 25.1µM*, WRN inhibitor 31.6µM*, Pol iota inh -21.0% and POLK inh -9.2%.
`COc1ccc(C(=O)Nc2c(N)nc(SCC(=O)Nc3ccc(NC(C)=O)cc3)[nH]c2=O)cc1OC` gave POLH inh inconclusive, FEN1 inhibitor -3.3%, WRN inhibitor -21.8%, POLB inh inconclusive, Pol iota inh 79.4µM* and POLK inh inconclusive.
Screening CN(C)c1ccc(/C=C(\C#N)C(=O)OCC(=O)N(C)C2CCS(=O)(=O)C2)cc1 (configuration not stated) returned POLH inh 12.5%, FEN1 inhibitor 3.5%, WRN inhibitor 10.1%, Pol iota inh 16.2% and POLK inh -0.1%.
Screening Cc1ccc(C)c(CNC(=O)c2ccc3c(c2)nc2n3CCCCC2)c1 returned POLH inh 8.2%, FEN1 inhibitor 1.5%, POLB inh -16.2%, Pol iota inh -1.6% and POLK inh -3.4%[60.1 µM].
For CCOC(=O)C1CCN(S(=O)(=O)c2ccc3c(c2)CCCN3C(C)=O)CC1 the results were POLH inh -4.0%, FEN1 inhibitor 13.6%, WRN inhibitor 12.7%, POLB inh -0.1%, Pol iota inh -0.7% and POLK inh -5.1%.
`CCOc1ccc(N=C2NC(=O)S/C2=C\c2ccc(N(C)C)cc2)cc1` gave POLH inh 79.4µM*, FEN1 inhibitor inconclusive, WRN inhibitor inconclusive, POLB inh 3.0%, Pol iota inh inconclusive and POLK inh -4.9%.
For Cc1cc(=O)[nH]c(/N=C(\N)Nc2ccc3c(c2)OCCO3)n1 the results were POLH inh -14.6%, FEN1 inhibitor -6.2%, WRN inhibitor 1.8%, POLB inh -3.6%, Pol iota inh 23.8% and POLK inh -8.8%.
O=C(Nc1cccc(Cl)c1)OCC#CCCl was read as POLK inh 26.7µM*.
Cc1cc(NS(=O)(=O)c2ccc(NC(=O)CCCOc3ccccc3C)cc2)nc(C)n1 was read as POLH inh 79.4µM*, FEN1 inhibitor 0.0%, WRN inhibitor inconclusive, POLB inh -13.2%, Pol iota inh 10µM* and POLK inh -21.4%.
For O=[N+]([O-])c1c(Nc2ccccc2O)cc(Cl)c2nonc12 the results were POLH inh 44.7µM*, FEN1 inhibitor -26.4%, WRN inhibitor inconclusive, POLB inh 17.8µM*, Pol iota inh 11.2µM* and POLK inh -1.7%.
`CCCC(=O)Oc1ccc2[nH]c(C(=O)c3cc4ccccc4[nH]3)cc2c1` gave FEN1 inhibitor 12.2%, Pol iota inh 49.4% and POLK inh 3.0%.
Screening COc1ccccc1OCC(=O)NCC1(N(C)C)CCCCC1 returned POLH inh -18.6%, FEN1 inhibitor -2.2%, POLB inh 6.7%, Pol iota inh 22.1% and POLK inh 7.0%.
Screening COc1ccc2c(c1)C(c1ccccc1C)CC(=O)O2 (configuration not stated) returned POLK inh -22.9%.
COc1cc(/C=C2\COC/C(=C\c3cc(OC)c(OC)c(OC)c3)C2=O)cc(OC)c1OC was read as POLH inh inconclusive, FEN1 inhibitor -10.1%, WRN inhibitor -17.6%, POLB inh -2.3%, Pol iota inh 11.2µM* and POLK inh -20.6%.
Screening COc1cc(C=C(C#N)C(=O)c2ccccc2)cc(OC)c1OC returned WRN inhibitor -0.8%[57.1 µM].
Screening CCc1ccc2c(O)c3c(cc2c1C(=O)OC)C(=O)c1c(O)ccc(O)c1C3=O returned POLK inh 7.94µM*.
For C/C(N)=C(/C#N)C(=O)CSc1nnc(Nc2cccc(C)c2C)s1 the results were POLH inh -4.3%, FEN1 inhibitor 3.4%, WRN inhibitor -4.7%[11.6 µM], POLB inh -40.2%, Pol iota inh inconclusive and POLK inh -31.9%.
Screening Cn1c(CNC(=O)CSc2nc(-c3cccc(Cl)c3)nc3cc(=O)[nH]n23)nc2ccccc21 returned POLH inh -11.0%, FEN1 inhibitor 5.8%, POLB inh inconclusive, Pol iota inh inconclusive and POLK inh -28.2%.
`COC(=O)C1=CO[C@@H](O[C@H]2OC(CO)C(O)C(O)C2O)C2C1CC(O)C2C` (some centres not stated) gave POLK inh -10.7%[60.1 µM].
`COc1cc(/C=N/NC(=O)c2ccc3c(c2)OCO3)ccc1O` gave POLH inh -13.4%, FEN1 inhibitor 12.8%, WRN inhibitor -1.8%, POLB inh inconclusive, Pol iota inh -1.7% and POLK inh 8.1%.
For CC(C)C(=O)N/N=C/c1ccc(OCc2ccccc2)cc1 the results were POLH inh -10.8%, FEN1 inhibitor -3.7%, WRN inhibitor -3.2%, POLB inh 18.7%, Pol iota inh 11.0% and POLK inh -17.5%.
CCNc1nc(C#N)nc(N2CCOCC2)n1 was read as FEN1 inhibitor 13.5%, Pol iota inh -4.6% and POLK inh -5.1%.
